Source: PubChem
EphB4 ephrin blk: EphB4-ephrin-B2 interaction antagonism; P54760; EphB4 LBD / TNYL-RAW-Alexa532 peptide, fluorescence polarization; inhibition, % at 7 µM; hit rate 0.15% among 97,000; AID 720;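 active = inhibition above the screen-wide mean inhibition plus 3 SD, cut at about 15% in these data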;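 note: 0% = DMSO wells and 100% = excess unlabeled TNYL-RAW peptide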
Plk1 PBD FP: Plk1 (human) PBD binding inhibition | AID 693 | hit rate 0.13% among 97,000 | inhibition, %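 (tested at about 20 µM)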 | Plk1 PBD phosphopeptide binding, fluorescence polarization; in the data active = inhibition above about 34%, passing the limit was not always enough
Smad3 inh: Smad3 (human) transcription factor binding inhibition | P84022 | TR-FRET Smad3/Dy647-FoxH1 peptide binding, europium anti-His | inhibition, % at 25 µM | hit rate 0.29% among 88,000;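 active = compounds that reduce the energy-transfer binding signal between the protein and its labelled peptide by more than half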;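 note: 0% = Smad3 plus labelled peptide maximal FRET and 100% = peptide-only background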
FAK blocker: FAK (human) kinase inhibition; inhibition, %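 (tested at 7 µM)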; Q05397; hit rate 0.84% among 97,000; biochemical FAK kinase activity assay;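 note: 0% = DMSO and 100% = reference compound high control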
Target sequence (Q05397 whole entry, looked up): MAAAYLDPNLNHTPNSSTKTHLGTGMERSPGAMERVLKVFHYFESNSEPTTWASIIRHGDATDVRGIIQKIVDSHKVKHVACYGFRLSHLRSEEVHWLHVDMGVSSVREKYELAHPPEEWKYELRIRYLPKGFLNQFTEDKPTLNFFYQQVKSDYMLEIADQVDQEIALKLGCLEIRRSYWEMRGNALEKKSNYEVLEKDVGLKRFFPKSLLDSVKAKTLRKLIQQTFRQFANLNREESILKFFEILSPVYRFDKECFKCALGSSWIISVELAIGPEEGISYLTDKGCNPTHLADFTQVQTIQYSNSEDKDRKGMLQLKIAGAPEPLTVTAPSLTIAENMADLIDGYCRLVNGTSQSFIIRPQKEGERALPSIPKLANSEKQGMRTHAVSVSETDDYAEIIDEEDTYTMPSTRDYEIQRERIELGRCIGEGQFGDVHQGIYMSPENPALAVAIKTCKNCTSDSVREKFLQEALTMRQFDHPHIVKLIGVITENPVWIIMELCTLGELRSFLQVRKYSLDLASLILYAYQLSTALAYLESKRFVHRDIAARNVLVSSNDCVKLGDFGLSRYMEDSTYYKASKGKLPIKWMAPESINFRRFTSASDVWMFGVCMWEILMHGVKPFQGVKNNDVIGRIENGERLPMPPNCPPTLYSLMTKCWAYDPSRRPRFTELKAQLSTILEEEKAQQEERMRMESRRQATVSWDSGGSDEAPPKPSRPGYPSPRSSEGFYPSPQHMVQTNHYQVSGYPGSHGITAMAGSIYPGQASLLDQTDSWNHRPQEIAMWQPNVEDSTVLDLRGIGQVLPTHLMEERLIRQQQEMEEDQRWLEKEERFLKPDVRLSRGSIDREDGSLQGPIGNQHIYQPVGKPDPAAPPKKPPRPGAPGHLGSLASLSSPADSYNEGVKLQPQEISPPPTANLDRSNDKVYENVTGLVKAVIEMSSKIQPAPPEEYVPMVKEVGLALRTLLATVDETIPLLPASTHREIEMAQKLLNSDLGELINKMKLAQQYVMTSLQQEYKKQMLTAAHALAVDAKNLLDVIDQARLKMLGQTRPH
PLK1 inh: PLK1 (human) kinase inhibition. AID 619. recombinant PLK1 kinase, TR-FRET peptide phosphorylation. P53350. hit rate 0.53% among 97,000. inhibition, % at 10 µM;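 active = inhibition of 50% or more in the single-concentration screen; inactive = inhibition below 50%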;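 note: 0% = DMSO max control and 100% = H-89 dihydrochloride min control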
PBD redox DR: redox cycling H2O2 generation counter-screen for Plk1 PBD | shares compounds with Plk1 PBD FP | DTT | EC50, µM | 120 tested, under 10 active | AID 876; call rule not given here
FAK inh conf: FAK (human) inhibition confirmed; inhibition, % at 7 µM; FAK kinase biochemical inhibition assay; AID 794; hit rate 28% among 750; shares compounds with FAK blocker
An asterisk follows results filed as active; · = no result given; [ ] = dose if it differs, or a comment. Only some compounds are listed: those with a hit (about 1.6% of all), similar ones and a draw of the others. Cut-off read from the data, not from the text of the source, unless noted: active = inhibition above about 19%; inactive = the rest.

SMILES | EphB4 ephrin blk | Plk1 PBD FP | Smad3 inh | FAK blocker | PLK1 inh | FAK inh conf | others
CC(C)c1cc(C(F)(F)F)nc(NNc2nc(C(C)C)cc(C(F)(F)F)n2)n1 | · | · | 16 | · | · | ·
O=C(NC1(O)C(=O)c2ccccc2C1=O)c1ccccc1 | -1 | 82* | · | 22* | 5 | 7 | PBD redox DR=>50
CCn1c(=O)c2c(cnn2C)c2ccccc21 | -6 | -31 | · | 32* | 13 | 12
Cc1ccc(S(=O)(=O)NNc2nc3ccccc3nc2C(F)(F)F)cc1 | 5 | 14 | -2 | 0 | 0 | ·
Cc1ccc(C)c(C(=O)CSc2n[nH]c(-c3ccncc3)n2)c1 | -5 | -6 | · | 30* | 31 | 12
Cc1ccc(NC2=C(N3CCOCC3)C(=O)c3ccccc3C2=O)cc1 | 7 | -20 | · | 43* | -10 | 3
c1ccc2c(CC3NCCN3)cccc2c1 | · | · | -4 | · | · | ·
O=c1oc2ccccc2n1CCn1c2ccccc2c2nc3ccccc3nc21 | 1 | 7 | 2 | 30* | -8 | 46*
CC1=C([N+](=O)[O-])C(c2ccccc2)C2=C(N1)c1ccccc1C2=O (stereo not drawn) | -5 | -12 | · | 25* | -9 | 15
O=C1C(c2ccnc3ccccc23)=C(O)c2ccccc21 | -4 | -9 | 19 | 31* | -8 | 27*
CCN1C(=O)c2cccc3c(S(=O)(=O)NCc4cccnc4)ccc1c23 | -2 | -7 | 3 | 1 | -14 | ·
CCc1nnc(NC(=O)CSc2nnc(-c3c[nH]c4ccccc34)n2CCOC)s1 | -3 | 21 | 8 | 1 | -9 | ·
c1ccc2c(c1)nc(N1CCOCC1)c1c3ccccc3[nH]c21 | -4 | -17 | 6 | 31* | -19 | 14
CS(=O)(=O)N(Cc1ccccc1)c1ccc(C(=O)N2CCc3ccccc3C2)cc1 | -2 | -18 | -3 | 2 | -4 | ·
COc1ccc(Cc2nc3ccc(S(=O)(=O)N4CCOCC4)cc3[nH]2)cc1 | 0 | -5 | -5 | 95* | -1 | 1
Cc1oc2c(c1C(=O)c1ccccc1)C(=O)C(=O)c1ccccc1-2 | 5 | 124* | 27 | 30* | 0 | 22* | PBD redox DR=>50
Cn1cc(C(=O)NC2CCCCC2)c(=O)c2cc(S(=O)(=O)N3CCCC3)ccc21 | · | · | 5 | · | · | ·
Cc1ccccc1Oc1ncnc2oc(-c3ccccc3)cc12 | -9 | 68* | · | -6 | -7 | · | PBD redox DR=>50
CCOC(=O)C1=C(C)OC(N)=C(C#N)C1C1CCCCC1 (stereo not drawn) | · | · | -6 | · | · | ·
COc1ccccc1-c1cc(N)n[nH]1 | -2 | -11 | 1 | 25* | -12 | 2
CC(=O)N(/N=C1\Sc2ccccc2C1=O)c1ccccc1C | 7 | 125* | 11 | 22* | -15 | 17 | PBD redox DR=>50
C/C(=N\O)c1cccc[n+]1Cc1ccccc1 | · | · | -5 | · | · | ·
COc1ccc2c3c([nH]c2c1)[C@H]1C[C@@H]2[C@H](C[C@@H](O)[C@H](OC)[C@H]2C(=O)O)CN1CC3 | · | · | 11 | · | · | ·
Cc1ccc2nc(N/N=C/c3cccc(C)n3)cc(C)c2c1 | · | · | 11 | · | · | ·
Cc1nn(C(=O)c2ccco2)c(C)c1CN1C(=O)c2ccccc2C1=O | 8 | -3 | 1 | 32* | -3 | 8
SMILES | EphB4 ephrin blk | Plk1 PBD FP | Smad3 inh | FAK blocker | PLK1 inh | FAK inh conf | others
CC1CCCC(C)N1C(=O)Cn1cc(/C=C2/C(=O)Nc3ccccc32)c2ccccc21 (stereo not drawn) | 2 | -13 | -2 | 5 | -9 | ·
Cc1oc(-c2ccccc2F)nc1CS(=O)(=O)CC(=O)NCCCc1ccccc1 | · | · | -3 | · | · | ·
O=C1[C@H]2[C@@H]3c4ccccc4[C@H]([C@H]2C(=O)N1c1ccc(OCc2ccccc2)cc1)[n+]1ccccc13 | · | · | 0 | · | · | ·
O=C(CC1C(=O)NCCN1C(=S)Nc1ccccc1)Nc1ccc2c(c1)OCCO2 (stereo not drawn) | 4 | 43* | -1 | 23* | -1 | 1 | PBD redox DR=>50
Nc1ccc2c(c1)C(=O)C(=O)c1ccccc1-2 | 2 | 95* | 73*[fluorescence artefact?] | 57* | -1 | 58* | PBD redox DR=>50
Cc1cc(C)n(CC(O)COc2ccc(OCC(O)Cn3nc(C)cc3C)cc2)n1 (stereo not drawn) | 0 | -17 | 1 | 1 | -5 | ·
COc1ccc2c3c(cccc13)NN=C2C | 6 | 38* | 32 | 84* | 33 | 15 | PBD redox DR=>50
Cc1cc(NC(=O)Cc2cccs2)no1 | -3 | -19 | 5 | 40* | -15 | 28*
Cn1nc(-c2ccc(Cl)cc2)nc2c(=O)n(C)c(=O)nc1-2 | 0 | 65* | 80* | 69* | 2 | 67* | PBD redox DR=>50
Cn1c(-c2cc3ccc(OC(=O)C(C)(C)C)cc3oc2=O)nc2ccccc21 | 7 | 37* | -9 | 1 | -14 | · | PBD redox DR=>50
COC(=O)c1ccc(NC(=O)CN2CCN(c3ccc(Cl)cc3)CC2)cc1 | · | · | 4 | · | · | ·
Nc1nc(SCC(=O)O)[nH]c(=O)c1N | · | · | 2 | · | · | ·
Cc1ccc(N2CC(c3nc4ccccc4n3C)CC2=O)cc1C (stereo not drawn) | 4 | -5 | -12 | -4 | -5 | ·
O=C1C2[C@@H](c3ccccc3)N[C@@H](c3ccccc3)C1[C@@H](c1ccccc1)N[C@H]2c1ccccc1 | · | · | -4 | · | · | ·
NNC(=O)Cc1cccnc1 | · | · | 7 | · | · | ·
Cc1ccc2c(CC(=O)OCc3cc(=O)n4c(n3)sc3ccccc34)coc2c1 | 6 | -3 | · | 23* | -21 | 0
Cc1ccccc1OCC(=O)Nc1ccccc1-c1ccccc1 | · | · | · | · | -5 | ·
CCC(=O)Nc1nnc(Sc2ccc(N(C)C)cc2)s1 | -1 | -10 | · | 21* | -8 | 1
O=c1[nH]c(=S)[nH]c2c1CN(CCCN1CCOCC1)CN2 | · | · | 9 | · | · | ·
COc1ccccc1-c1nc(SCC(=O)O)n[nH]1 | -1 | -8 | 6 | 2 | -1 | ·
CCn1c(SCC(=O)NCc2ccccc2)nnc1-c1c[nH]c2ccccc12 | 1 | 3 | 4 | 1 | -9 | ·
Oc1c([C@H](Nc2ccccn2)c2ccccc2)ccc2cccnc12 | · | · | -15 | · | · | ·
O=C(Nc1ccccc1)ON=C1c2ccccc2-c2ccccc21 | 1 | 21 | · | 41* | 3 | 9
CCOC(=O)c1c(C)[nH]c(C=Nc2ccccc2)c1O | -9 | -12 | -1 | -8 | -2 | ·
Cc1ccc(OCC(=O)Nc2ccc(F)cc2)cc1C | 3 | -15 | -1 | 0 | 0 | ·
SMILES | EphB4 ephrin blk | Plk1 PBD FP | Smad3 inh | FAK blocker | PLK1 inh | FAK inh conf | others
CSc1nc2ccccc2n1CC(=O)Nc1cc(C(F)(F)F)ccc1N1CCOCC1 | -9 | -35 | 3 | 0 | -2 | ·
Cc1ccc(C(=O)Nc2cnc3sc(C)nn3c2=O)cc1 | 1 | 34* | 7 | 0 | -15 | · | PBD redox DR=>50
O=C(O)CSSCC(=O)O | · | · | -15 | · | · | ·
C[N+](C)(C)CC(=O)N/N=C/c1ccncc1 | · | · | 0 | · | · | ·
O=C(O)/C=C/C(=O)Nc1ccccc1-c1ccccc1 | 1 | 6 | · | 3 | -8 | ·
Cc1ccc(-c2c(C#N)c(N)n3c(nc4ccccc43)c2C#N)cc1 | 2 | -2 | · | 24* | -10 | 3
